Reference: PubChem BioAssay (Tox21)
Inconclusive results are not listed. The source made the active and inactive calls. Unless noted, calls follow the shape of the dose curve; as a rule, active = well fitted curve in the direction sought with a large enough effect in the repeat runs; inconclusive = weak or mixed curves; inactive = flat fitted curve, though single readings scatter.

Assays:
[1] = qHTS assay to test for compound auto fluorescence at 535 nm (green) in HEK293 cells (AID 720680)
[2] = qHTS assay to test for compound auto fluorescence at 460 nm (blue) in HEK293 cell free culture (AID 720681)
How it was run: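 Compounds were added to cell-free DMEM with 10% FBS and fluorescence read directly. The blue channel used 405 nm excitation and 460 nm emission, with triamterene as the reference fluorophore.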

[3] = qHTS assay to test for compound auto fluorescence at 535 nm (green) in HEK293 cell free culture (AID 720682)
How it was run: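 Measurement is a direct plate read of green fluorescence (485 nm in, 535 nm out) after compound addition to serum-supplemented DMEM lacking cells, with fluorescein used to express intensities.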

[4] = qHTS assay to test for compound auto fluorescence at 590 nm (red) in HEK293 cell free culture (AID 720683)
How it was run: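 Cell-free wells of DMEM with 10% FBS received compound, and intrinsic fluorescence was read at excitation/emission 540/590 nm. Values expressed as equivalence to Rose Bengal sodium.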

[5] = qHTS assay to test for compound auto fluorescence at 590 nm (red) in HepG2 cell free culture (AID 720684)
How it was run: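 Auto fluorescence equivalency versus Rose Bengal sodium, red channel Ex/Em 540/590 nm; compounds in cell-free MEM/10% FBS; DMSO vehicle control.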

[6] = qHTS assay to test for compound auto fluorescence at 460 nm (blue) in HepG2 cell free culture (AID 720685)
How it was run: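 Cell-free plates of MEM plus 10% FBS received 23 nL compound or DMSO vehicle; blue-channel (405/460 nm) intensity scored against triamterene as reference fluorophore.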

[7] = qHTS assay to test for compound auto fluorescence at 535 nm (green) in HepG2 cell free culture (AID 720686)
[8] = qHTS assay to test for compound auto fluorescence at 460 nm (blue) in HepG2 cells (AID 720687)
How it was run: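 HepG2 cells in MEM with 10% FBS, attached overnight at 37 C, were exposed to compound or DMSO for 1 hr at 37 C, 5% CO2. Blue fluorescence was read at 405/460 nm, with triamterene as reference fluorophore.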

[9] = biological target: Glucocorticoid receptor (Homo sapiens) (UniProt P04150); assay: qHTS assay to identify small molecule agonists of the glucocorticoid receptor (GR) signaling pathway (AID 720691; active = well fitted activation curve with a large enough effect in the signal ratio in the repeat runs, not every such curve was filed as active; the % refers to the signal ratio)
Chain of Glucocorticoid receptor (Homo sapiens) (P04150 whole entry, looked up): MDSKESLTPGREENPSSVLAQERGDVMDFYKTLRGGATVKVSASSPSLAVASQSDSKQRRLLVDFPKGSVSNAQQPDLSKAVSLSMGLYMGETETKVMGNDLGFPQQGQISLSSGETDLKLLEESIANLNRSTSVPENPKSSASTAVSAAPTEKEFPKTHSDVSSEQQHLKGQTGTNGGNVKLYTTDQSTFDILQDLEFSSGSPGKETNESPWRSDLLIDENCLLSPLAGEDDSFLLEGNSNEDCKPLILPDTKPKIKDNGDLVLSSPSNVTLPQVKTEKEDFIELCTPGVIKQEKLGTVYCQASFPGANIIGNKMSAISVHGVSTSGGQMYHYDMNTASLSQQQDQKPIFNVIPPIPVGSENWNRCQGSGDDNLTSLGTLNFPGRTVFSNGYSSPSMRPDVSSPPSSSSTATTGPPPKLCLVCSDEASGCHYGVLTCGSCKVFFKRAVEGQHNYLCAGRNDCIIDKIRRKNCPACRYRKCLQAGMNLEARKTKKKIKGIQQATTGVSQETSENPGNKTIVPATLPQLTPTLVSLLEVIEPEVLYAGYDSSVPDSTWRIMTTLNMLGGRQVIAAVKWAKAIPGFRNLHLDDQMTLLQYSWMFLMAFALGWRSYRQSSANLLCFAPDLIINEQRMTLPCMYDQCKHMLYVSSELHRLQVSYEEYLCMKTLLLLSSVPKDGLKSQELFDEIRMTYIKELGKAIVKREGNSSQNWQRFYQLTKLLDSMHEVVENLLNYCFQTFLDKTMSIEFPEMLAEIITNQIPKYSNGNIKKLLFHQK
How it was run: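 Compounds in DMSO, alongside positive controls, were added to GR-bla HeLa reporter cells and incubated 18 h at 37 C; GRE-driven beta-lactamase was detected by fluorescence after 2 h with FRET substrate at room temperature.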
% is scaled to controls: 0 for no effect and ±100 for the full control effect.

CCN(Cc1ccccc1)c1ccccc1
inactive: outcome [1] | outcome [2] | outcome [3] | outcome [4] | outcome [5] | outcome [6] | outcome [7] | outcome [8]

CC(CO)(CO)[N+](=O)[O-]
inactive: outcome [1] | outcome [2] | outcome [3] | outcome [4] | outcome [5] | outcome [6] | outcome [7] | outcome [8] | Potency [9]

CCCCCCCCCCCCCCC(=O)O
inactive: outcome [1] | outcome [2] | outcome [3] | outcome [4] | outcome [5] | outcome [6] | outcome [7] | outcome [8]

O=C1c2ccccc2C(=O)c2cc(O)ccc21
inactive: outcome [1] | outcome [2] | outcome [3] | outcome [4] | outcome [5] | outcome [6] | outcome [7] | outcome [8]

C=C[Si](OC(C)=O)(OC(C)=O)OC(C)=O
inactive: outcome [1] | outcome [2] | outcome [3] | outcome [4] | outcome [5] | outcome [6] | outcome [7] | outcome [8] | Potency [9]

CCN1CCOCC1
inactive: outcome [1] | outcome [2] | outcome [3] | outcome [4] | outcome [5] | outcome [6] | outcome [7] | outcome [8]

C=CCCCCCCCCC(=O)OCC
inactive: outcome [1] | outcome [2] | outcome [3] | outcome [4] | outcome [5] | outcome [6] | outcome [7] | outcome [8]

Cc1ccc(C(=O)c2ccc(CC(=O)O)n2C)cc1
inactive: fluorescence, % of fluorescein [1] -0.0701% [at 18.6 µM] | fluorescence, % of fluorescent control [2] 0.0612% [at 18.6 µM] | activity change [3] -0.0078% [at 18.6 µM] | fluorescence, % of fluorescent control [4] 0.0035% [at 18.6 µM] | fluorescence, % of Rose Bengal [5] 0.0726% [at 18.6 µM] | fluorescence, % of fluorescent control [6] -0.117% [at 18.6 µM] | fluorescence, % of fluorescein control [7] -0.0798% [at 18.6 µM] | fluorescence, % of fluorescent control [8] -0.0013% [at 18.6 µM]

CC(=O)OCC(=O)[C@@]1(O)[C@H](C)C[C@H]2[C@@H]3CCC4=CC(=O)C=C[C@]4(C)[C@@]3(F)[C@@H](O)C[C@@]21C
inactive: outcome [1] | outcome [2] | outcome [3] | outcome [4] | outcome [5] | outcome [6] | outcome [7] | outcome [8]

CC(C)(C)C(=O)Oc1ccc(S(=O)(=O)Nc2ccccc2C(=O)NCC(=O)O)cc1
inactive: outcome [1] | outcome [2] | outcome [3] | outcome [4] | outcome [5] | outcome [6] | outcome [7] | outcome [8]

O=C(O)CNC(=O)c1ccccc1
inactive: outcome [1] | outcome [2] | outcome [3] | outcome [4] | outcome [5] | outcome [6] | outcome [7] | outcome [8] | Potency [9]

CC(CC=O)CC(C)(C)C (stereo not given)
inactive: outcome [1] | outcome [2] | outcome [3] | outcome [4] | outcome [5] | outcome [6] | outcome [7] | outcome [8]

O=S(=O)(O)c1cc(O)c(O)c(S(=O)(=O)O)c1
inactive: outcome [1] | outcome [2] | outcome [3] | outcome [4] | outcome [5] | outcome [6] | outcome [7] | outcome [8]

CC(C)c1ccc2ncccc2c1
inactive: outcome [1] | outcome [2] | outcome [3] | outcome [4] | outcome [5] | outcome [6] | outcome [7] | outcome [8]

O=C(O)CNC(=O)c1ccc(CO)o1
inactive: outcome [1] | outcome [2] | outcome [3] | outcome [4] | outcome [5] | outcome [6] | outcome [7] | outcome [8]

COc1ccccc1OCC1CNC(=O)O1 (stereo not given)
inactive: outcome [1] | outcome [2] | outcome [3] | outcome [4] | outcome [5] | outcome [6] | outcome [7] | outcome [8]

CNCCO
inactive: outcome [1] | outcome [2] | outcome [3] | outcome [4] | outcome [5] | outcome [6] | outcome [7] | outcome [8]

COc1cc(-c2ccc(=O)[nH]n2)ccc1OC(F)F
inactive: outcome [1] | outcome [2] | outcome [3] | outcome [4] | outcome [5] | outcome [6] | outcome [7] | outcome [8]

CCOC(=O)c1cnc2c(cnn2CC)c1NN=C(C)C
inactive: outcome [1] | outcome [2] | outcome [3] | outcome [4] | outcome [5] | outcome [6] | outcome [7] | outcome [8]

NC(=O)N1c2ccccc2CC(=O)c2ccccc21
inactive: outcome [1] | outcome [2] | outcome [3] | outcome [4] | outcome [5] | outcome [6] | outcome [7] | outcome [8]

CCCCCCCC1CCCC1=O (stereo not given)
inactive: outcome [1] | outcome [2] | outcome [3] | outcome [4] | outcome [5] | outcome [6] | outcome [7] | outcome [8]

CCCn1cc[n+](C)c1C
inactive: outcome [1] | outcome [2] | outcome [3] | outcome [4] | outcome [5] | outcome [6] | outcome [7] | outcome [8]

CC(=O)Oc1cccc(C)c1
inactive: outcome [1] | outcome [2] | outcome [3] | outcome [4] | outcome [5] | outcome [6] | outcome [7] | outcome [8]

Cc1ncc([C@@H](CCCCCCc2ccc3c(n2)NCCC3)CC(=O)O)cn1
inactive: outcome [1] | outcome [2] | outcome [3] | outcome [4] | outcome [5] | outcome [6] | outcome [7] | outcome [8]
